Results reported in the supplement of paper PMC11732987, “Enantioselective OTUD7B fragment discovery through chemoproteomics screening and high-throughput optimisation” (Communications Chemistry, 2025).

Columns and labels:
Experiment in all cases: log2 ratio of Biotin-Ahx-Ub-VS probe labelling (fragment/DMSO); higher = less target engagement (more negative = stronger competition), active = hit call of the paper (q ≤ 0.05, log2 ratio ≤ -1)
Conditions in all cases: compound concentration: 200 uM; treatment time: 3 h
ALG13 = target: T1, ALG13 (UniProt Q9NP73)
T1 sequence (whole entry): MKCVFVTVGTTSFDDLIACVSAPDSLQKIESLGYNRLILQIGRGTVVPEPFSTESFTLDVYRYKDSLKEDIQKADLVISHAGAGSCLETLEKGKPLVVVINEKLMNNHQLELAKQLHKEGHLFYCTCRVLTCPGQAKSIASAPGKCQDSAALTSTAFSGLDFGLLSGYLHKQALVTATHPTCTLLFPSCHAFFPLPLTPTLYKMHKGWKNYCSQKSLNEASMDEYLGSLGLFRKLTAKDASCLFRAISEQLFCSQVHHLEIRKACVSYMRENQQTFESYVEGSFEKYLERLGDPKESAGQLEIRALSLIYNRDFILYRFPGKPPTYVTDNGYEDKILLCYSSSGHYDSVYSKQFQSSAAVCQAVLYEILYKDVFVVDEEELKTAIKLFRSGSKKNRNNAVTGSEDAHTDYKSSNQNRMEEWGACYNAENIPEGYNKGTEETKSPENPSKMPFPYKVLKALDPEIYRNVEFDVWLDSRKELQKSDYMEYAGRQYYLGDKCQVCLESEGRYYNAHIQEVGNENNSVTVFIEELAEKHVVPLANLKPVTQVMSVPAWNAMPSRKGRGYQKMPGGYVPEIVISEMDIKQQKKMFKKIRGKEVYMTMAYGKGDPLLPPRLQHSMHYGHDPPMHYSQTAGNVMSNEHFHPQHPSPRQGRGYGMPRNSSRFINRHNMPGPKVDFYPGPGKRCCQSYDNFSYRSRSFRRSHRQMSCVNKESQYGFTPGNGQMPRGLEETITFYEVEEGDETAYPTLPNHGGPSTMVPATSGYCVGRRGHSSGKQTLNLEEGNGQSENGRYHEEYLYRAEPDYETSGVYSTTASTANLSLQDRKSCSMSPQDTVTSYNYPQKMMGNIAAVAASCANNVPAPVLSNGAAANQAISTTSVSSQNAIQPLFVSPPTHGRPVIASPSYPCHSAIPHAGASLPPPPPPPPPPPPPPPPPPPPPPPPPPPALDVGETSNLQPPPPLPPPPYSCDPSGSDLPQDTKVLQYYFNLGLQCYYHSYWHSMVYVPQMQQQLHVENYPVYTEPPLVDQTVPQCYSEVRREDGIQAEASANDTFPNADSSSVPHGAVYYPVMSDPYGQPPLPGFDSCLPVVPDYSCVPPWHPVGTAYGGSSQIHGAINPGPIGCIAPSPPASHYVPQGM
Method in brief: (§1)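 Each value is an average log2 ratio of fragment to vehicle, tested by unpaired t-test. The underlying Spectronaut label-free quantities were global-median-normalised, and only proteins with ≥2 unique peptides were included. Triplicate HEK293T lysate samples (495 µg) were exposed to fragment at 200 µM or vehicle for 3 h, then to Biotin-Ahx-Ub-VS at 0.5 µM final for 1 h, before NeutrAvidin enrichment of labelled DUBs, LysC and trypsin digestion, and diaPASEF LC-MS/MS.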

ATXN3 = ATXN3 (UniProt P54252)
Sequence of ATXN3 (P54252 whole entry): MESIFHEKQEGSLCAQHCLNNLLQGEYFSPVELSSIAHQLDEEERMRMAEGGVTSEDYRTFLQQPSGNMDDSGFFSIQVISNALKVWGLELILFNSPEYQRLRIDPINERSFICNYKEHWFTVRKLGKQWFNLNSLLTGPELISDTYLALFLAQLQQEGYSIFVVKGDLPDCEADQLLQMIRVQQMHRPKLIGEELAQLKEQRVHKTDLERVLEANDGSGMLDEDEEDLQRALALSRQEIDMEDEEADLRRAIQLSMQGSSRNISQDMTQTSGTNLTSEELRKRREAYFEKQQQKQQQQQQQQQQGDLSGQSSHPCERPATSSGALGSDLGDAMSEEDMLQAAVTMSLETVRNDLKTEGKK
Method in brief: as §1

BAP1 = target: T2, BAP1 (UniProt Q92560)
T2 sequence (whole entry): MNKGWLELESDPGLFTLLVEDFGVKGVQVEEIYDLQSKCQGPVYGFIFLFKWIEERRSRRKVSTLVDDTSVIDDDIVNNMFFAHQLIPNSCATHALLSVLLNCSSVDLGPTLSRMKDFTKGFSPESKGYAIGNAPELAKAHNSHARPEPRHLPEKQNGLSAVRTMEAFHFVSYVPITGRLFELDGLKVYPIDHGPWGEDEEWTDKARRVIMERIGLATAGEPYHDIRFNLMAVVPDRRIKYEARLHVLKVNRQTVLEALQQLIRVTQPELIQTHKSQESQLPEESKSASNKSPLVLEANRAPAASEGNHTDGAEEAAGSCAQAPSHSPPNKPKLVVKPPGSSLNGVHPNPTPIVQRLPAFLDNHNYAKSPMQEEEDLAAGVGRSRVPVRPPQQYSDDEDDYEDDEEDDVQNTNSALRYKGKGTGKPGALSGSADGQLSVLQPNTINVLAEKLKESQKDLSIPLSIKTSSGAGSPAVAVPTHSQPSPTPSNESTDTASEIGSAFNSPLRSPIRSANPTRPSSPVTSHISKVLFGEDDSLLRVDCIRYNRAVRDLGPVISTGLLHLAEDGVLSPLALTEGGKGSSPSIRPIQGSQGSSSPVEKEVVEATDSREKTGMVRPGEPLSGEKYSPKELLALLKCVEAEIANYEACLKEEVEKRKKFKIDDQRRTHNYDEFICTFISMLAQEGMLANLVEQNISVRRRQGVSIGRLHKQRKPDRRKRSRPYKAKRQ
Method in brief: as §1

EIF3F = EIF3F (UniProt O00303)
Sequence of EIF3F (O00303 whole entry): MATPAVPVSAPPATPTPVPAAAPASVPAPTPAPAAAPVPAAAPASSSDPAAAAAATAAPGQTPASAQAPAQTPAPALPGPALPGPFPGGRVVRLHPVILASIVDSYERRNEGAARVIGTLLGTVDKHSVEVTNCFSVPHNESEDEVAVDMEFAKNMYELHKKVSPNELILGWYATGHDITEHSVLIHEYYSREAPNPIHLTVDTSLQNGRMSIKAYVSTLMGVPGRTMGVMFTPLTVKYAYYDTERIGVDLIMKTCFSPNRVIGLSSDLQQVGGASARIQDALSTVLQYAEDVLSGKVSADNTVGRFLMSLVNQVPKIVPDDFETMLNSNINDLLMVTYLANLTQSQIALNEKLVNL
Method in brief: as §1

EIF3H = EIF3H (UniProt O15372)
Sequence of EIF3H (O15372 whole entry): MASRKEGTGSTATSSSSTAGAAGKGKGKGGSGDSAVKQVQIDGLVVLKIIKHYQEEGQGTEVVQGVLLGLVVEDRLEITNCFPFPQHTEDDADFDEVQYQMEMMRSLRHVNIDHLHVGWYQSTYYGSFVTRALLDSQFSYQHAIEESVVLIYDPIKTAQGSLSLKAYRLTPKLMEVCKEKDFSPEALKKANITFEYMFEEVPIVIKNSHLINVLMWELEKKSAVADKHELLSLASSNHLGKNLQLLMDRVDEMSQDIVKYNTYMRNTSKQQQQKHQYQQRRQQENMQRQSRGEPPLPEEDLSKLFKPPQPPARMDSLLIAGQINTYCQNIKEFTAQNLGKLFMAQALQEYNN
Method in brief: as §1

FAM105A = target: T3, FAM105A (UniProt Q9NUU6)
T3 sequence (whole entry): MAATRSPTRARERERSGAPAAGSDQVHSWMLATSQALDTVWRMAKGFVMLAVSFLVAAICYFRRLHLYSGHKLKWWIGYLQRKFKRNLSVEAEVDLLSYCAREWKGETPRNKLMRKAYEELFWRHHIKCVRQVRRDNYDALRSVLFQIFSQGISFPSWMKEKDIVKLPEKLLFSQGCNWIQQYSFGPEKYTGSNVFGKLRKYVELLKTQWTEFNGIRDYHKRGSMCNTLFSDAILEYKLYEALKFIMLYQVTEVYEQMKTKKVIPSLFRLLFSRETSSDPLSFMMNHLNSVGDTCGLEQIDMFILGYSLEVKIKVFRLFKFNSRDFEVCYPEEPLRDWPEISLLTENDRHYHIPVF
Method in brief: as §1

OTUB1 = OTUB1 (UniProt Q96FW1)
Sequence of OTUB1 (Q96FW1 whole entry): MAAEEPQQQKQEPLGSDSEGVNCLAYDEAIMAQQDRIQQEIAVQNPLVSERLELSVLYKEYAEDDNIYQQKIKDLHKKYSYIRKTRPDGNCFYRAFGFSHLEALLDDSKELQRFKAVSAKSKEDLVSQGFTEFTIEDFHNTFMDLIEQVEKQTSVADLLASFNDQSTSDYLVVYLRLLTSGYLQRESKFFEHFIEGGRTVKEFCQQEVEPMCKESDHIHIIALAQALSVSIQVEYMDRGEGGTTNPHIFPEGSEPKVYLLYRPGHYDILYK
Method in brief: as §1

OTUD4 = target: T4, OTUD4 (UniProt Q01804)
T4 sequence (whole entry): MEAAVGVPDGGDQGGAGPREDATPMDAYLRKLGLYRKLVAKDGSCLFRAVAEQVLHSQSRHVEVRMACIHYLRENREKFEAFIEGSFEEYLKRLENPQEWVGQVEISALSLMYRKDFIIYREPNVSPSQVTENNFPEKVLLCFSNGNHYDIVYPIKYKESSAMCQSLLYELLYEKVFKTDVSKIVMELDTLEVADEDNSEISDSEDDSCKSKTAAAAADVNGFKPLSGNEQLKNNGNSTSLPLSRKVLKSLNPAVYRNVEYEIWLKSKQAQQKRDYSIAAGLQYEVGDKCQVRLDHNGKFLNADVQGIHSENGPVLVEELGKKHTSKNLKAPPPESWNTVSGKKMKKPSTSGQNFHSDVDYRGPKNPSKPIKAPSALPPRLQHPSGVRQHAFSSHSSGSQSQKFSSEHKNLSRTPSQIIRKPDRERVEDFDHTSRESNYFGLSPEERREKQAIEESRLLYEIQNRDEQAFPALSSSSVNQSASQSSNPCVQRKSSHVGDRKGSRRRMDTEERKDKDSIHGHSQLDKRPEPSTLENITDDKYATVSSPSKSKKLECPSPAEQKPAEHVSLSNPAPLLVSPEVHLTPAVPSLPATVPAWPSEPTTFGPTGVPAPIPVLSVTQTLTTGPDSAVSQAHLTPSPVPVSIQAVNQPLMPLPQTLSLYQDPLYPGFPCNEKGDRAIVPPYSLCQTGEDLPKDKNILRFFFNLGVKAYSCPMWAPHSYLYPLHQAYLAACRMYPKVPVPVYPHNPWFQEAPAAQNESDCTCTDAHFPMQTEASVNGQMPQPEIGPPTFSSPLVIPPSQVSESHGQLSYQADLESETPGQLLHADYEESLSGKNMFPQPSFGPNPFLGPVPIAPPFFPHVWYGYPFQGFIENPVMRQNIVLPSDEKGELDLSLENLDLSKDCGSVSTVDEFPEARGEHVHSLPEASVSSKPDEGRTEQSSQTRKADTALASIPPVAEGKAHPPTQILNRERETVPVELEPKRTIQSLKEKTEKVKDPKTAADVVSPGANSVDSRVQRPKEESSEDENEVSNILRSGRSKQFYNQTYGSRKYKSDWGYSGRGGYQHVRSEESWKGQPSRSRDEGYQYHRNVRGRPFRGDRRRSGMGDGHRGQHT
Method in brief: as §1

OTUD5 = target: T5, OTUD5 (UniProt Q96G74)
T5 sequence (whole entry): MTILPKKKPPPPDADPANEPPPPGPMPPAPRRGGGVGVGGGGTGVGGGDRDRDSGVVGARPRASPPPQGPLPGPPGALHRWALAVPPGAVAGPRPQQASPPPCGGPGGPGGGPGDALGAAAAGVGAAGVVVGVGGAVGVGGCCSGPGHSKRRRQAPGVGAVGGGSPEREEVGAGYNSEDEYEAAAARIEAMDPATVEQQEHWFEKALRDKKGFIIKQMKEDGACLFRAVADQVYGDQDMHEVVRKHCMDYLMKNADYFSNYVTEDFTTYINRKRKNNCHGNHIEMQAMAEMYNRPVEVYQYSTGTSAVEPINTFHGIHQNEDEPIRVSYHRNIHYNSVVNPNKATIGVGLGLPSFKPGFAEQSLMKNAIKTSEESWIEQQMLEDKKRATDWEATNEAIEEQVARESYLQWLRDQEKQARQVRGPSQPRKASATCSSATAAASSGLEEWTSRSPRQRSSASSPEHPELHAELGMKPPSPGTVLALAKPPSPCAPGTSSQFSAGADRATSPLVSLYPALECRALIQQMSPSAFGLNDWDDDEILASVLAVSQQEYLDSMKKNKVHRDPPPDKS
Method in brief: as §1

Measured: log2 ratio of Biotin-Ahx-Ub-VS probe labelling

CCN(C(=O)CCl)C1CCCCC1
inactive: ALG13 0.0472 | ATXN3 -0.0119 | BAP1 0.174 | EIF3F -0.141 | EIF3H 0.022 | FAM105A -0.207 | OTUB1 0.0443 | OTUD4 -0.12 | OTUD5 -0.00145
